# Test results from PubChem BioAssay (NCI).
# Compounds without any hit were thinned out: in the full panel of roughly 83,000, 20% have a hit.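 Compound tested at a single concentration for 48 hours in 96-well plates; a percent growth value below 10 was scored as active.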 A number with no mark means an inactive call. The source made the active and inactive calls.
# Columns and labels:
# Assay in all cases: NCI-60 one-dose screen, 48 h (100 = growth as untreated, 0 = no growth, -100 = all killed)
# Conditions in all cases: 10 µM
# DU-145 prostate = system: DU-145 prostate
# K-562 leukemia = system: K-562 leukemia
# MALME-3M melanoma = system: MALME-3M melanoma
# MDA-MB-231 breast = system: MDA-MB-231 breast
# RXF 393 renal = system: RXF 393 renal
# SF-268 CNS = system: SF-268 CNS
# SF-295 CNS = system: SF-295 CNS
# SF-539 CNS = system: SF-539 CNS
# UACC-257 melanoma = system: UACC-257 melanoma
# M14 melanoma = system: M14 melanoma
# HCT-15 colon = system: HCT-15 colon
# HT29 colon = system: HT29 colon
# SNB-75 CNS = system: SNB-75 CNS
# SNB-19 CNS = system: SNB-19 CNS
# U251 CNS = system: U251 CNS
# PC-3 prostate = system: PC-3 prostate
# SK-MEL-5 melanoma = system: SK-MEL-5 melanoma
# UACC-62 melanoma = system: UACC-62 melanoma
# LOX IMVI melanoma = system: LOX IMVI melanoma
# SK-MEL-28 melanoma = system: SK-MEL-28 melanoma
Structure (SMILES),growth (DU-145 prostate),growth (K-562 leukemia),growth (MALME-3M melanoma),growth (MDA-MB-231 breast),growth (RXF 393 renal),growth (SF-268 CNS),growth (SF-295 CNS),growth (SF-539 CNS),growth (UACC-257 melanoma),growth (M14 melanoma),growth (HCT-15 colon),growth (HT29 colon),growth (SNB-75 CNS),growth (SNB-19 CNS),growth (U251 CNS),growth (PC-3 prostate),growth (SK-MEL-5 melanoma),growth (UACC-62 melanoma),growth (LOX IMVI melanoma),growth (SK-MEL-28 melanoma)
Cc1ccc(CSc2nc(Cl)c(C#N)c(-c3ccc(F)cc3)n2)cc1,75.1%,55.7%,113%,96.5%,70.2%,81.8%,70.2%,71.8%,75.3%,87.6%,54.4%,38.4%,126%,89.3%,68.8%,42.6%,77.6%,77.2%,85.8%,93.9%
Cc1cc(C)cc(Oc2cccc(-c3c(C)nnn3C3CCN(CCN(C)C)CC3)n2)c1,55.8%,13.6%,-40.5% (active),36.9%,-6.82% (active),52.2%,32.9%,34.2%,-31.7% (active),7.14% (active),7.96% (active),11%,16.7%,47.7%,36.5%,37.7%,-53.4% (active),18.2%,2.35% (active),19%
O=C1Nc2cc(-c3ccc(NC(=O)c4cccc([N+](=O)[O-])c4)cc3)ccc2/C1=C/c1ccc[nH]1,67.7%,93.7%,98.7%,86.6%,83.7%,98.4%,83.5%,89.2%,97.1%,102%,55.3%,102%,223%,94.5%,99.3%,66.2%,104%,63.7%,86.9%,97.1%
COc1cc2c(cc1OC)CN(CCCCOc1cc(O)c3c(=O)cc(-c4ccccc4)oc3c1)CC2,80.3%,-6.81% (active),-68.6% (active),38.5%,29.8%,65.9%,26.2%,48.7%,5.33% (active),-21% (active),21.4%,-6.93% (active),98.9%,78.3%,49.8%,63.1%,17.1%,40.4%,-66.1% (active),-8.78% (active)
O=C1Nc2ccc(Cl)cc2/C1=C/c1cccc(OCc2ccccn2)c1,6.01% (active),0.86% (active),-51.9% (active),-50.8% (active),-31.4% (active),4.23% (active),-42.4% (active),-64.4% (active),-0.118% (active),-50.5% (active),-66.8% (active),-63.8% (active),34.8%,0.791% (active),-90.7% (active),-9.7% (active),-47.3% (active),-81.2% (active),-89.9% (active),-49.2% (active)
COc1ccccc1[C@H]1C(C(=O)c2ccc(O)cc2)C2(N[C@@H]1c1ccccc1)C(=O)Nc1ccc(Br)cc12 (stereo not given in full),56%,23.1%,66.3%,32.9%,13.5%,53.1%,27.9%,51.8%,56.1%,51.6%,34.4%,-9.98% (active),41%,49.3%,26.1%,23.2%,26.4%,38.1%,-39.3% (active),60%
COc1cccc(/C=C2\N=C(C)N(CCc3ccc(S(N)(=O)=O)cc3)C2=O)c1,112%,99.9%,98.2%,104%,121%,101%,105%,99.8%,101%,100%,105%,108%,98%,95.1%,99.9%,98.4%,102%,94%,97.4%,105%
CCOC(=O)C1NN(c2ccc(S(N)(=O)=O)cc2)c2nc3nc(-c4cccs4)cc(-c4cccs4)c3c(=O)n21 (stereo not given),91.6%,83.3%,86.1%,88.8%,51.6%,75%,78.5%,63.1%,109%,74%,88.5%,73.9%,66.8%,96.4%,84.5%,80%,75.5%,74.8%,80.7%,73.1%
COc1ccc(C(=O)Nc2sc3c(c2C#N)CCC(=O)C3)cc1C(F)(F)F,25.3%,3.54% (active),-52.3% (active),-50.8% (active),-41.9% (active),26.8%,-15.4% (active),-82.7% (active),-15.8% (active),-16.8% (active),-69.8% (active),-31.4% (active),-15.2% (active),-5.9% (active),3.33% (active),8.45% (active),-92.2% (active),-25.5% (active),-15% (active),-12.6% (active)
Cn1cc(-c2cc(N)n3nc(-c4c[nH]c5ccc(Br)cc45)cc3n2)c2cccnc21,-92.5% (active),-3.96% (active),-92.4% (active),-85.6% (active),-85.2% (active),-45.7% (active),-91.9% (active),-97.7% (active),-84.3% (active),-85.8% (active),-77% (active),-81.7% (active),-73.1% (active),-83.5% (active),-83.9% (active),-45.9% (active),-98.3% (active),-93.9% (active),-95.6% (active),-95.8% (active)
CC(C)(C)Nc1nc2cc(Cl)c(Cl)cc2nc1S(C)(=O)=O,57.2%,-5.97% (active),-78.5% (active),26.7%,6.24% (active),73.7%,91.1%,47.3%,70.6%,5.68% (active),-35.8% (active),47.4%,45.1%,102%,68.7%,54%,-17.4% (active),52.9%,-98% (active),62.3%
CC1=C(C(=O)OC(C)C)C(c2ccc(O)cc2)NC(=S)N1 (stereo not given),100%,95.2%,105%,100%,97.3%,111%,96.6%,98.2%,121%,97%,102%,108%,217%,101%,102%,94.7%,106%,93.4%,94.4%,109%
Brc1ccc(/C=C/c2n(Cc3ccc4ccccc4c3)c3ccccc3[n+]2Cc2ccc3ccccc3c2)cc1,3.53% (active),-19.3% (active),-87.8% (active),-95.9% (active),-83.1% (active),-38.3% (active),-65.4% (active),-98.4% (active),-40.3% (active),-31.7% (active),7.22% (active),-87% (active),-84.3% (active),-45.9% (active),-88.9% (active),-79.1% (active),-99.2% (active),-81.9% (active),-100% (active),-93.1% (active)
CN1CCN(c2ccc(C(=O)/C=C/c3cc(Br)ccc3F)cc2)CC1,44.8%,-35.5% (active),78.9%,26.9%,38.8%,88.6%,60.7%,2.31% (active),73.8%,52.1%,-22.6% (active),-13.2% (active),40.1%,56.5%,23.8%,37.1%,18.6%,64%,-91.8% (active),90.8%
COc1ccc(C(=O)NC(=S)N2CCN(c3ncnc4c3cnn4-c3ccccc3)CC2)cc1,79.9%,62.7%,57.8%,80.2%,49.9%,63.8%,57.8%,32.3%,54.4%,63.1%,42.7%,80.5%,31.7%,10.2%,55.1%,59%,71.6%,40.8%,62.3%,50%
